Source: PubChem
Hits are enriched below; roughly 1.7% of the tested compounds scored in any of these assays.
TRHR agonist: agonists of human TRH receptor | TRHR cells, calcium flux fluo-8, FDSS agonist mode | AID 493084 | activation, % at 2 µM | 360,000 tested, 0.18% active | P34981; in the data active = activation above about 30%
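TRHR-expressing cells, plated overnight in medium with 10% serum, were loaded with fluo-8 calcium dye at room temperature. After a 10 s baseline, library compound was pin-added and calcium release was recorded kinetically (ex 480/em 530) as agonist response.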
TRPML1 inh: blocks the human TRPML1 channel; activity change, negative = inhibition, % (concentration not given with the values); TRPML1-inducible cells, Ca2+ dye fluorescence, FDSS; hits give low values; inhibition of EC80 agonist-evoked calcium signal; 390,000 tested, 0.02% active; Q9GZU1; in the data active = activity change below about -50%; inconclusive = between about -30% and that limit;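 also: stimulus is agonist 54-4 at its EC80 concentration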
Target sequence (Q9GZU1 whole entry, looked up): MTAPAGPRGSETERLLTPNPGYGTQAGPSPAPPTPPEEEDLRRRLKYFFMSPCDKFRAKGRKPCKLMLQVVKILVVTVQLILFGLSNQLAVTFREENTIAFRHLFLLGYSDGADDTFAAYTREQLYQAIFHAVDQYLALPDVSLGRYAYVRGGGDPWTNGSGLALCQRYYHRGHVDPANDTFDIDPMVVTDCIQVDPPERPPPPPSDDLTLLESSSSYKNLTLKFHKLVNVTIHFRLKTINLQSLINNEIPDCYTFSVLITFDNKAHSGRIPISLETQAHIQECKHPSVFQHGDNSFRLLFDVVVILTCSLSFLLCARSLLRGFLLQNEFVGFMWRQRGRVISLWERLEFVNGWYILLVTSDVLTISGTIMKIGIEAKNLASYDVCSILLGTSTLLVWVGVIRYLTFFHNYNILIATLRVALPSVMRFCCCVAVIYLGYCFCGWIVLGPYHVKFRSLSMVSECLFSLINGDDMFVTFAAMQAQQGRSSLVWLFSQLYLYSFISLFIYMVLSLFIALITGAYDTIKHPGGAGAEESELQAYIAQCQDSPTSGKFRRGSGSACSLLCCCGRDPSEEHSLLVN
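TRPML1-DL cells, Tet-induced overnight (~16 h, 37 °C) at 1,500 cells/well, were loaded with Ca8 no-wash dye plus quencher for 45-90 min at room temperature. Compounds were pinned during FDSS kinetic reading; agonist 54-4 at EC80 (4 uM final) then added.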
hERG WT inh: blocks the wildtype human KCNH2 potassium channel; U2OS, BacMam KCNH2, thallium flux FluxOr; hits give low values; Q12809; 340,000 tested, 0.37% active; activity change, % at 1.84 µM;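 active = maximum activity change below -70%; inconclusive = maximum activity change between -70% and -50%; inactive = maximum activity change above -50%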
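U2OS cells were transduced with wild-type KCNH2 virus (2.03 x 10^8 / mL) for 4 h at room temperature, then cultured overnight at 37 C. Thallium flux was read with FluxOr dye. Rate constants were normalized to DMSO controls.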
KCNH2 3.1 inh: inhibitors of human KCNH2 3.1 potassium channel isoform; U2OS KCNH2 3.1, thallium flux FluxOr; hits give low values; 340,000 tested, 0.95% active; activity change, % (tested at about 1.8 µM); AID 720553;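 active = maximum activity change below -70%; inconclusive = maximum activity change from -70% to -50%; inactive = maximum activity change above -50%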;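 also: thallium influx rate constant from kinetic fluorescence after stimulation buffer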
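We transduce U2OS cells with the mutant 3.1 virus, culture them overnight, load FluxOr with Red40 quencher for 45 min, then add stimulation buffer and read kinetically for 2 min to derive a normalized rate constant.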
TRPML1 agonist: activates the human TRPML1 channel. Q9GZU1. TRPML1-expressing cells, Ca2+ dye fluorescence, FDSS. activation, % (test concentration not listed). 410,000 tested, 0.12% active. AID 624414; in the data active = activation above about 50%; inconclusive = mostly about 30% to 49%
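In this qHTS format, compounds were pin-transferred onto Ca8-dye-loaded TRPML1-DL cells induced with Tet overnight, and intracellular Ca2+ fluorescence was recorded kinetically for 110 s after a 10 s baseline. A subsequent 4uM final 54-4 (EC80) addition followed by a second 110 s read served as the antagonist phase.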
TRHR enhancer: allosteric enhancers of human TRH receptor. TRHR cells, fluo-8 calcium fluorescence, EC20 TRH enhancement. 360,000 tested, 0.66% active. P34981. enhancement, % at 2 µM; in the data active = enhancement above about 30%
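Enhancer read-out: after compound pinning and an initial kinetic agonist-mode read, an EC20 of TRH (10 nM final) was injected and fluo-8 calcium signal (Ex 480/Em 530) followed at 1 s/cycle for 100 cycles in TRHR-expressing cells.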
A number is an active result; 0 = inactive; ? = inconclusive; - = no result shown; ! = not confirmed by another sample.

SMILES	TRHR agonist	TRPML1 inh	hERG WT inh	KCNH2 3.1 inh	TRPML1 agonist	TRHR enhancer
Cc1cc(C)c2c(CC(=O)Nc3nnc(C(C)C)s3)coc2c1	0	0	-	-	0	0
Cc1ccc(CNC(=O)c2ccc(-n3c(C)cc4c3CCCC4)cc2)cc1	0	0	-	-	0	31
Nc1ccc(CSc2ccc(Cl)cc2)c(Cl)c1	-	0	0	-102	0	-
COc1ccc(/C=N/NC(=O)c2cc[n+]([O-])cc2)cc1	0	0	0	0	0	0
CCCC(=O)N1CCN(c2ccc(NC(=O)c3cc4ccccc4o3)cc2Cl)CC1	0	0	?	-90	0	0
CCN(C[C@H]1N[C@@](CC)(C(=O)OC)[C@H]2C(=O)N(Cc3ccccc3)C(=O)[C@@H]12)C(=O)Nc1ccc(OC)cc1	-	0	0	0	0	-
Cc1nn(C)c(C)c1N1C(=O)c2cccc3c(Br)ccc(c23)C1=O	0	0	0	0	0	0
Cc1cc(-c2nnc(SCc3ccccn3)o2)no1	0	0	0	0	0	31
CCC1CCCCN1CCCNC(=O)c1ccc(CS(=O)(=O)c2ccccc2OC)o1 (centres undefined)	0	0	0	0	0	0
O=C(CCCc1nc(-c2ccc(Cl)cc2)no1)NC1CCCCC1	0	0	0	0	0	0
CCOC(=O)CCCCNCc1ccccc1	0	0	0	0	0	30
O=C(Nc1c(Cl)cc2c(c1Cl)Cc1cc([N+](=O)[O-])ccc1-2)C(Cl)Cl	-	0	0	0	0	-
CC(C)c1ccc(NC(=O)c2cc(S(=O)(=O)NCC3COc4ccccc4O3)ccc2F)cc1 (centres undefined)	0	0	0	-72	0	0
CCCCCCc1cc2cc(-c3nnc(-c4ccccc4OC)o3)c(=O)oc2cc1O	148	0	0	0	?	0
COc1ccc(-c2nnc(SCC(=O)NC3CCCC3)nc2-c2ccc(OC)c(OC)c2)cc1OC	0	0	-	-	0	33
Cc1ccc2c(c1)N(C(=O)CCC(=O)NCCCN1CCN(C)CC1)CCO2	0	0	0	0	0	0
COc1ccc(CNc2nc3ccccc3n2Cc2ccc(Cl)cc2)cc1OC	0	0	0	0	0	0
COC(=O)c1ccc(C2NCCc3cc(OC)c(OC)cc32)cc1 (centres undefined)	0	0	0	0	0	0
CN(C)CC(O)c1ccc(C=Cc2ccc(Cl)cc2)cc1 (centres undefined)	-	0	0	-110	0	-
Cc1[nH]nc2c1C(c1ccc(-c3ccc(Cl)cc3)o1)C(C#N)=C(N)O2 (centres undefined)	0	0	0	0	0	31
COc1cc(/C=C2\S/C(=N/S(=O)(=O)c3ccc(C)cc3)NC2=O)c([N+](=O)[O-])cc1OC	0	0	0	0	0	0
COCc1cccc(-c2csc(C(C)(NC(C)=O)c3ccccc3)n2)c1 (centres undefined)	-	-	-	-	0	-
Cc1ccc(S(=O)(=O)Nc2ccccc2CNc2ncc(Br)cc2Br)cc1	0	0	0	-94	0	0
CN(Cc1ccccc1)S(=O)(=O)c1ccc(S(=O)(=O)N(Cc2ccc(F)cc2)C2CCCC2)cc1	0	0	0	0	0	0
Cc1ccc(Nc2ccc(N3CCN(c4ccc([N+](=O)[O-])cc4)CC3)nn2)cc1	0	0	-86	-109	0	0
SMILES	TRHR agonist	TRPML1 inh	hERG WT inh	KCNH2 3.1 inh	TRPML1 agonist	TRHR enhancer
O=C(c1sc2cc([N+](=O)[O-])ccc2c1Cl)N1CCOCC1	0	0	-97	0	0	0
CCCCCCCC(O)CC(CC1CCCCC1)C(=O)NN (centres undefined)	0	0	0	0	0	33
CCN1CCN(C(=O)/C(=C/c2cccs2)NC(=O)c2ccc(C)c(C)c2)CC1	0	0	-100	0	0	0
CCc1ccc(C(C(=O)NCCOC)N(C(=O)Cn2nnc3ccccc32)c2cccnc2)cc1 (centres undefined)	0	0	0	0	0	0
Cc1cccc(-c2ccc3c(c2)C2CC3CCN2Cc2ccc3c(c2)OCO3)c1 (centres undefined)	-	0	0	-76	0	-
CC[N+]1(C)CCC(O)(/C=C/c2ccccc2)C(C(=O)/C=C/c2ccccc2)C1 (centres undefined)	-	0	0	-	0	-
O=C(CN1C2CCCC1CC(NC(=O)c1ccccc1)C2)Nc1ccccc1 (centres undefined)	0	0	0	0	0	40
O=C(CN1CCNCC1)N1CCOCC1	-	-	-	-	0	-
COC(=O)Cn1ccc(-c2ccc(Cl)cc2)c(C#N)c1=O	0	0	0	-114	0	0
CCCn1c(N)c(C(=O)CN(C)CC(=O)Nc2cccc(F)c2)c(=O)[nH]c1=O	0	0	0	-79	0	0
CCC(C)S(=O)(=O)c1oc(-c2ccc(F)cc2)nc1S(=O)(=O)c1ccc(F)cc1 (centres undefined)	0	0	-	-	0	0
CC1(C)Cc2c(cnn2-c2ccc(F)cc2)C(NC(=O)CCC(F)(F)F)C1 (centres undefined)	0	0	0	0	0	0
Cc1nn(C)cc1C(C)Nc1nc2nonc2nc1N1CCCCC1 (centres undefined)	0	0	0	0	0	33
CCN1CCN(c2oc(COc3ccc(Cl)cc3)nc2C#N)CC1	0	0	0	-83	0	0
O=S(=O)(Cc1ccc(Cl)cc1)NCc1cccnc1	0	0	0	-78	0	0
O=C(O)c1ccc(S(=O)(=O)N(Cc2ccc(F)cc2)C2CCCCC2)cc1	0	0	0	0	0	38
CCOCCCn1c(=N)c(C(=O)NCc2cccnc2)cc2c(=O)n3ccccc3nc21	0	0	-	-	0	0
O=C(COC(=O)C1CC2C=CC1C2)Nc1cccc(S(=O)(=O)N2CCOCC2)c1 (centres undefined)	0	0	0	-104	0	0
O=C(CCN1C(=O)c2ccccc2C1=O)NC(=S)Nc1cccc(Cl)c1	0	0	0	-72	0	0
CCOc1ccc(NC(=O)CC2C(=O)N(CC)C(=S)N2CCNC(C)=O)cc1 (centres undefined)	0	0	0	0	0	0
O=[N+]([O-])/C(=C\Nc1ccc(F)cc1F)S(=O)(=O)c1ccccc1	0	0	0	0	0	0
COc1ccc(-c2oc3ccccc3c2C#CC(C)(C)O)cc1	0	0	0	0	0	31
COc1ccc(CN(CCc2ccccc2)Cc2ccccc2)cc1OC	0	0	0	-82	0	0
CNC(=S)NC1CC2CCCC(C1)N2Cc1ccc(C)cc1 (centres undefined)	0	0	-	-83	0	0
CN(C)/C=N/c1nc2nccc(-c3cccnc3)n2n1	0	0	0	0	0	0
CC(=O)OC[C@@H]1CN(Cc2ccccc2)C[C@H](n2cnc3c(N4CCOCC4)ncnc32)O1	-	-	-	-	0	-
O=c1c(S(=O)(=O)c2ccc(Cl)cc2)cn(Cc2cccc(F)c2)c2ccc(F)cc12	0	0	?	-81.6	0	0
COC(=O)/C=C(\C)NC(=O)c1ccc(F)cc1	0	0	0	0	0	34
